Experimental data: PubChem BioAssay (NCATS)
Where “and” joins values, the source holds several entries; their conditions need not be identical. Identical values can stand only once. Results filed as inconclusive are left out. Entries that show only a call come without a potency. Calls of active or inactive are those of the source. Calls come from the whole dose curve; as a rule, active = well fitted curve in the direction sought with a large enough effect; inconclusive = small, poorly fitted or top-dose-only effect, or another doubt; inactive = no such curve, though single readings can be large; an effect the other way counts as inactive or inconclusive.

Tests used:
[1] = target: Calcium and integrin-binding protein 1 (Homo sapiens) (UniProt Q99828); test: Primary qHTS for Identification of Calcium Integrin Binding Protein 1 (CIB1) Competitor (AID 1508620);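 note: GST tagged CIB1 binding a fluorescein labelled alphaIIb integrin peptide tracer; top concentration of the series differs between compounds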
Calcium and integrin-binding protein 1 (Homo sapiens), sequence (Q99828 whole entry, looked up): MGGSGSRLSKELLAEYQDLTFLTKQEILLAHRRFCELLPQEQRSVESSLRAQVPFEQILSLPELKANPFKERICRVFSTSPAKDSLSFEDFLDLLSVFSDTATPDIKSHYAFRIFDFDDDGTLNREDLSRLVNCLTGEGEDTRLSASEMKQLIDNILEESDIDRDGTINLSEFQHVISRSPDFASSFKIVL
Method in brief: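 CIB1-GST (1 uM final) and compound incubated 15 min at room temperature before adding FITC-alphaIIb peptide tracer (100 nM final). Competition for binding read by fluorescence polarization (ex 480, em 540) after another 15 min at room temperature.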

[2] = Primary qHTS for inhibitors of nuclear receptor binding SET domain protein 2 (NSD2) in an isogenic RCH-ACV NSD2 p.E1099K mutant (9B) (AID 1645876); note: nearly all actives have a fitted effect of over 70% in size; note: potency is the fitted concentration of half-maximal effect
[3] = Primary qHTS for inhibitors of nuclear receptor binding SET domain protein 2 (NSD2) in an RCH-ACV wild type WT cells (2C) (AID 1645877); note: nearly all actives have a fitted effect of over 70% in size; note: potency is the fitted concentration of half-maximal effect
[4] = target: Rap guanine nucleotide exchange factor 3 (Homo sapiens) (UniProt O95398); test: Confirmatory qHTS for agonist of cAMP-regulated guanine nucleotide exchange factor 3 (EPAC1) (AID 1645881);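 note: EPAC1 catalysed release of BODIPY-GDP from Rap1B seen as fluorescence loss; nearly all actives have a fitted effect of over 75% in size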
Rap guanine nucleotide exchange factor 3 (Homo sapiens), sequence (O95398 whole entry, looked up): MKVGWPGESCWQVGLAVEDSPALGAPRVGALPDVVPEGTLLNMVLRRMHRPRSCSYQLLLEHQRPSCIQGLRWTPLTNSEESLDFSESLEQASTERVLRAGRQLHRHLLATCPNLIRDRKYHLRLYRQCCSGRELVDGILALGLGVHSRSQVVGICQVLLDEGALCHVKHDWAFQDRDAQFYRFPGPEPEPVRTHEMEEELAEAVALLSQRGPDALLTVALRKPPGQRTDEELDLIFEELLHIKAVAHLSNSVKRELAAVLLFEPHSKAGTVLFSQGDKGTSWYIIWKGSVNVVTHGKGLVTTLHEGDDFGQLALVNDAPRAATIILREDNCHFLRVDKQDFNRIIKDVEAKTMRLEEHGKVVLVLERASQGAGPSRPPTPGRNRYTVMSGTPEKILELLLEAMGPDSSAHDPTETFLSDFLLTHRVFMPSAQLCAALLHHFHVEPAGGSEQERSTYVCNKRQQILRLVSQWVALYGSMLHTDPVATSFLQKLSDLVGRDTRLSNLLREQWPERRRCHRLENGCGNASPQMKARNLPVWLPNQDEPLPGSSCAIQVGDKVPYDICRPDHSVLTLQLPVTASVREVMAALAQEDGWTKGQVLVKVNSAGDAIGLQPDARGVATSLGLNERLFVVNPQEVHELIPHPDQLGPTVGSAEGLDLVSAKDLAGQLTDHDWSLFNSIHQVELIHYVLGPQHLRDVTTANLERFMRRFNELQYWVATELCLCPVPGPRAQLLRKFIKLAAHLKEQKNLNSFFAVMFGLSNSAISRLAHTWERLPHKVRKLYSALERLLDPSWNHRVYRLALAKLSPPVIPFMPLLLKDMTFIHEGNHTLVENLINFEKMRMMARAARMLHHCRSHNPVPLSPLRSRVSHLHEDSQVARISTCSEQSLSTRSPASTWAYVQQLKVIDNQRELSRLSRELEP

[5] = target: Rap guanine nucleotide exchange factor 4 (Homo sapiens) (UniProt Q8WZA2); test: Confirmatory qHTS for agonist of cAMP-regulated guanine nucleotide exchange factor 4 (EPAC2) (AID 1645884);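 note: nucleotide exchange releases bodipy-GDP from Rap1 and this lowers its fluorescence; nearly all actives have a fitted effect of over 65% in size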
Rap guanine nucleotide exchange factor 4 (Homo sapiens), sequence (Q8WZA2 whole entry, looked up): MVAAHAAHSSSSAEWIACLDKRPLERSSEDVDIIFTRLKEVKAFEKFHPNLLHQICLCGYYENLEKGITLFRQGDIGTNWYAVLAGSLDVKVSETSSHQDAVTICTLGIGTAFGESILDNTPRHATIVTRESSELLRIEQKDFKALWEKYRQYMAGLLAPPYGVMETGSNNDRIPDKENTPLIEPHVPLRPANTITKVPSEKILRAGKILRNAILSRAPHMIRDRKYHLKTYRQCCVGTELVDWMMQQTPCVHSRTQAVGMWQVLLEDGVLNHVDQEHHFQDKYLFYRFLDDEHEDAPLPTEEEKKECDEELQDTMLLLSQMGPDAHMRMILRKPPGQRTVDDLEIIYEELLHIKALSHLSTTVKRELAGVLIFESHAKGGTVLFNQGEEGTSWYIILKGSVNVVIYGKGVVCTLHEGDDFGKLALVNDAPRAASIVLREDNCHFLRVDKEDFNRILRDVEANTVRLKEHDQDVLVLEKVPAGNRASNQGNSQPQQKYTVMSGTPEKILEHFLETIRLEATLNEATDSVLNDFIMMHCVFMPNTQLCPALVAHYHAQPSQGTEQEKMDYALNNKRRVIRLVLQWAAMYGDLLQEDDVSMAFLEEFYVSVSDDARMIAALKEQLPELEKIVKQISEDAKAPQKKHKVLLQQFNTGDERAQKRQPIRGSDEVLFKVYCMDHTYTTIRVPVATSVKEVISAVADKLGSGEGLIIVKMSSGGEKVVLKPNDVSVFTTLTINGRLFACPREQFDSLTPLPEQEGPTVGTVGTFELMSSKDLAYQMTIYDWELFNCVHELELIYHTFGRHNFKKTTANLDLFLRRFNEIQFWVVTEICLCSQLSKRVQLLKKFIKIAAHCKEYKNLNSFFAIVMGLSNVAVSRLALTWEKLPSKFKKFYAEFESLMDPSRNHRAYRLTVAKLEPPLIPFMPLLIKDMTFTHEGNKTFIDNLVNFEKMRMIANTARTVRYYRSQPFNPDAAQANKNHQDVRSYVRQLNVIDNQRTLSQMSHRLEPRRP

[6] = target: Rap guanine nucleotide exchange factor 4 (Homo sapiens) (UniProt Q8WZA2); test: Confirmatory qHTS for antagonist of cAMP-regulated guanine nucleotide exchange factor 4 (EPAC2) (AID 1645885); note: nearly all actives have a fitted effect of over 25% in size

With O=C(Nc1cnc(Cl)nc1)c1ccc(F)c(F)c1 the Potency [1] was “inactive”, the Potency [2] was “inactive” and the Potency [3] was “inactive”.

In the case of COCC(c1ccc(C(F)(F)F)cc1)N1CCN(C2(C)CCN(C(=O)c3c(C)ncnc3C)CC2)CC1C (stereo not given), the Potency [1] is reported as “inactive”, the Potency [2] is reported as “inactive” and the Potency [3] is reported as “inactive”.

With C=C1C(=O)O[C@@H]2C[C@H](C)[C@@H]3CC(=O)[C@H](O)[C@@]3(C)C[C@H]12 the Potency [1] was “inactive”, the Potency [2] was 20.5 µM (active) and the Potency [3] was 10.3 µM (active).

With CS(=O)(=O)c1ccc(Oc2cc(F)cc(C#N)c2)c2c1[C@H](O)C(F)(F)C2 the Potency [1] was “inactive”, the Potency [2] was “inactive” and the Potency [3] was “inactive”.

With C[C@H]1CC[C@@]2(OC1)O[C@H]1CC3[C@@H]4CC[C@@H]5C[C@@H](O[C@@H]6O[C@H](CO)[C@@H](O[C@@H]7O[C@H](CO[C@@H]8OC[C@@H](O)[C@H](O)[C@H]8O)[C@@H](O[C@@H]8O[C@H](CO)[C@H](O)[C@H](O)[C@H]8O)[C@H](O)[C@H]7O)[C@H](O)[C@H]6O)CC[C@]5(C)C4CC[C@]3(C)[C@H]1[C@@H]2C (stereo not given in full) the Potency [1] was “inactive” and the Potency [3] was 3.46 µM (active).

With Cn1cc(-c2ccc3c(c2)CCN3C(=O)Cc2cccc(C(F)(F)F)c2)c2c(N)ncnc21 the Potency [1] was “inactive” and the Potency [3] was “inactive”.

In the case of CC(C)n1cnc2c(-c3cnc(N)nc3)nc(N3CCOCC3)nc21, the Potency [1] is reported as “inactive”, the Potency [2] is reported as 0.159 µM (active) and the Potency [3] is reported as 0.224 µM (active).

For COc1ccccc1C(=O)Nc1cc2c(cc1N1CCCC1)n(C)c(=O)n2C, the Potency [1] was “inactive” and the Potency [3] was 23.5 µM (active).

In the case of C=C[C@](C)(O)CC[C@H]1C(C)=CC(=O)[C@H]2C(C)(C)CCC[C@]12C, the Potency [1] is reported as “inactive” and the Potency [3] is reported as 18.3 µM (active).

In the case of COc1cccc(-c2cc(F)ccc2C2Cc3nc(N)nc(C)c3C(=O)N2)n1 (stereo not given), the Potency [1] is reported as “inactive”, the Potency [2] is reported as 0.0525 µM (active) and the Potency [3] is reported as 0.059 µM (active).

With C=C1C(=O)OC2C1CCC1(C)C(O)CC=C(C)C21 (stereo not given) the Potency [1] was “inactive”, the Potency [2] was 18.3 µM (active) and the Potency [3] was 16.3 µM (active).

With COc1cc2c(c(OC)c1CC=C(C)C)C[C@H](c1ccc(O)c(CC=C(C)C)c1O)CO2 the Potency [1] was “inactive” and the Potency [3] was “inactive”.

With COc1ccc(NC(=O)C2C[C@H](C)CC[C@H]2C(C)C)cc1 (stereo not given in full) the Potency [1] was “inactive” and the Potency [3] was “inactive”.

For N#Cc1ccnc(Nc2cc(C3CCN(C4COC4)CC3)cc(N3CCC(F)(F)C3)n2)c1, the Potency [1] was “inactive”, the Potency [2] was 2.91 µM (active) and 934 nM (active) and the Potency [3] was 2.59 µM (active) and 525 nM (active).

With C[C@@H]1O[C@@H](O[C@H]2[C@@H]3C=CO[C@@H](O[C@@H]4O[C@H](CO)[C@@H](O)[C@H](O)[C@H]4O)[C@@H]3[C@@]3(CO)O[C@@H]23)[C@H](O)[C@H](OC(=O)/C=C/c2ccccc2)[C@H]1O the Potency [1] was “inactive” and the Potency [3] was 5.41 µM (active).

For C=C1C(OC2OC(CO)C(O)C(O)C2O)CC2C(C)(C)C(O)CCC2(C)C1CC/C(C)=C\COC(=O)CC(=O)O (stereo not given), the Potency [1] was “inactive” and the Potency [3] was 4.83 µM (active).

In the case of O=c1[nH]cnc2c([C@@H]3N[C@H](CO)[C@@H](O)[C@H]3O)c[nH]c12, the Potency [1] is reported as “inactive”, the Potency [2] is reported as “inactive” and the Potency [3] is reported as “inactive”.

For CCC(C)C1NC(=O)C(Cc2ccccc2)NC(=O)C(CCCCCC(=O)C(O)CO)NC(=O)C2CCCCN2C1=O (stereo not given), the Potency [1] was “inactive”, the Potency [2] was 6.08 µM (active) and the Potency [3] was 2.16 µM (active).

With C/C=C(/C=C(C)/C=C/C=C/C=C(\C)C(=O)C12OC1C(O)(CCO)NC2=O)C(=O)OC (stereo not given) the Potency [1] was “inactive” and the Potency [3] was 7.96 µM (active).

For CC1(C)CCC(C)(C)c2cc(C#Cc3ccc(C(=O)O)cc3)ccc21, the Potency [1] was “inactive” and the Potency [3] was “inactive”.

For COC(CCc1ccc(O)cc1)CC(=O)CCc1ccc(O)cc1 (stereo not given), the Potency [1] was “inactive”, the Potency [2] was 5.67 µM (active) and the Potency [3] was 8.98 µM (active).

With C=CC(C)(C)c1[nH]c2ccccc2c1C[C@@H]1NC(=O)[C@H](C)NC1=O the Potency [1] was “inactive” and the Potency [3] was “inactive”.

In the case of COC1=CC(=O)O/C1=C(/OC)[C@@H]1O[C@H]1c1ccccc1, the Potency [1] is reported as “inactive” and the Potency [3] is reported as 18.3 µM (active).

For C=C1CC2[C@@]3(C)C=CC(=O)C(C)(C)C3=C(O)C(=O)[C@@]2(C)C2(C(=O)OC)C(=O)C(C)OC(=O)[C@@]12C (stereo not given in full), the Potency [1] was “inactive” and the Potency [3] was 8.93 µM (active).

With C[C@H]1CC[C@@]2(OC1)O[C@H]1CC3C4CC[C@H]5C[C@@H](O)CC[C@]5(C)C4=CC(=O)[C@]3(C)[C@H]1[C@@H]2C (stereo not given in full) the Potency [1] was “inactive”, the Potency [2] was “inactive” and the Potency [3] was “inactive”.

For CC(=O)O[C@H]1[C@@]2(O)C[C@H](C)[C@H](OC(=O)c3ccccc3)[C@@H]2[C@@H](OC(=O)CO)[C@]2(OC(C)=O)C[C@H]3C(=O)C(C)(C)C[C@@H]3[C@@]1(C)[C@H]2OC(C)=O, the Potency [1] was “inactive” and the Potency [3] was “inactive”.

For CC(=O)[C@H]1CC[C@H]2[C@@H]3CC=C4C[C@@H](OS(=O)(=O)O)CC[C@]4(C)[C@H]3CC[C@]12C, the Potency [1] was “inactive”, the Potency [2] was “inactive” and the Potency [3] was “inactive”. The outcome [4] was “inactive”, the outcome [5] was “inactive” and the Potency [6] was “inactive”.
